We go through seven sequences from publication PMC7862700, “An all-to-all approach to the identification of sequence-specific readers for epigenetic DNA modifications on cytosine”.

What all share (assay): DAPPL (digital affinity profiling via proximity ligation, sequencing); 10 mM Tris-HCl pH 7.5, 50 mM NaCl, 1 mM DTT, 4% glycerol, room temperature, 30 min; GST-TFs on glutathione beads, 16-mer random dsDNA library, 0.1% formaldehyde crosslink after washing; high values mean tight binding
What all share (conditions): protein: recombinant; tags: N-terminal GST; dsDNA, one strand shown

For one assay, the target named is T1, FLI1 (Homo sapiens, UniProt Q01543 1-452).
T1 sequence: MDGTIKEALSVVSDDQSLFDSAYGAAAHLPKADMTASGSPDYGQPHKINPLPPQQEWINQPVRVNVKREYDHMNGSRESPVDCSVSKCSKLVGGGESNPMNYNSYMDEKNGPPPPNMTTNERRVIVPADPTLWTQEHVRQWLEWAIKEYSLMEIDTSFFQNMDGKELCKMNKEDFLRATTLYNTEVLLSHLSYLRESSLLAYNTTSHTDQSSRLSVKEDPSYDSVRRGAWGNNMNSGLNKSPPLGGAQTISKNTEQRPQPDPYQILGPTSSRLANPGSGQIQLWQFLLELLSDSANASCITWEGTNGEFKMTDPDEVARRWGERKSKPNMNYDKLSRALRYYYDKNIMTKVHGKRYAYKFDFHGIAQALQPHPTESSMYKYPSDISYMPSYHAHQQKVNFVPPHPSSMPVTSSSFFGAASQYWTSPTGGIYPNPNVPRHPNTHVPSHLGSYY
In a few lines: (§1)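 Beads coated with glutathione captured GST-fused human transcription factors that had been expressed in yeast, and the factors were then given DNA barcodes and pooled with a tag-only sample. The pools were incubated with 200 nmole of a random double-stranded 16-mer DNA library in Tris/NaCl/DTT/glycerol buffer for 30 min at room temperature, washed, crosslinked with 0.1% formaldehyde and proximity-ligated with BsaI/T4 ligase at 37 °C for 1 h. PCR amplification and Illumina NextSeq500 sequencing came last. Binding signal is each hexamer's read frequency for a factor divided by its frequency for the tag-only sample.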

The target of another assay is T2, ELK1 (Homo sapiens, UniProt P19419 1-428).
T2 sequence: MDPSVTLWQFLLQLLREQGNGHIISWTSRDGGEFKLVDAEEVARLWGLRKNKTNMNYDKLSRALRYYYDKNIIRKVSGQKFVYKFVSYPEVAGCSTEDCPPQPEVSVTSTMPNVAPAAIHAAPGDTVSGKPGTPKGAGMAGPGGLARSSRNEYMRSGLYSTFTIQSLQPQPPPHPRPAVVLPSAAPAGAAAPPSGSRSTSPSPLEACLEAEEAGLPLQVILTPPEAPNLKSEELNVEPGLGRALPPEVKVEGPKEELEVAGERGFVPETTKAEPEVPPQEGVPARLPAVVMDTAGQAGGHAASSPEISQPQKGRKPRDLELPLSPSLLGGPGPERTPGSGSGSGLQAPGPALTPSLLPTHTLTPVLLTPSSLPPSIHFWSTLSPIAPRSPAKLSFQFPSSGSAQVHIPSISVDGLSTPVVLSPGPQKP
The method, boiled down: as §1

The target in another assay is T3, GABPA (Homo sapiens, UniProt Q06546 1-454).
T3 sequence: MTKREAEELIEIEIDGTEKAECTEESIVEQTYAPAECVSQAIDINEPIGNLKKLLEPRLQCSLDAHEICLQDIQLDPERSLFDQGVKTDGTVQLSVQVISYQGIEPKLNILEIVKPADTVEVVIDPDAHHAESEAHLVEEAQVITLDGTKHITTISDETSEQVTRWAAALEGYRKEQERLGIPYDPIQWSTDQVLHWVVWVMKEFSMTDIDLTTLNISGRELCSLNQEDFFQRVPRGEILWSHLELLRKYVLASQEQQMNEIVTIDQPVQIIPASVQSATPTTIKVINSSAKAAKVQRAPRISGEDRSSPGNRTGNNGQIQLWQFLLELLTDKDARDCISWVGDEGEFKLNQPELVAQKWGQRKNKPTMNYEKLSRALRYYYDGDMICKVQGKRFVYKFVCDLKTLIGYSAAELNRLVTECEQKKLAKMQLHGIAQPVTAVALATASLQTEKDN
In a few lines:
as §1

For another assay, the target named is T4, ERG (Homo sapiens, UniProt P11308 1-479).
T4 sequence: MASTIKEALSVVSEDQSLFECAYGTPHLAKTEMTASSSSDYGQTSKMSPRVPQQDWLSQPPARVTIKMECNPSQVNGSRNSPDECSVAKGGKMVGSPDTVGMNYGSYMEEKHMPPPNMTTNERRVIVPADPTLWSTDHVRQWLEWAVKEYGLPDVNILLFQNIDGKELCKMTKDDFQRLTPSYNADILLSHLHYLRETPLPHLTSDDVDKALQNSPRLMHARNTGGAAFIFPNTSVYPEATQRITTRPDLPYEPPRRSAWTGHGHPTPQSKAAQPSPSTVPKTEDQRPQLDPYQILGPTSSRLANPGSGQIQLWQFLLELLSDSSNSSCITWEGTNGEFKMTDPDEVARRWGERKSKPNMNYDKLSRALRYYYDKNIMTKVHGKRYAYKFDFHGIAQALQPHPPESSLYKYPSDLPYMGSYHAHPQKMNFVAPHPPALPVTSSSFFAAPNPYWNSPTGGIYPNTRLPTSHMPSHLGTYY
The method, boiled down:
as §1

A further assay concerns the target ELF1 (Homo sapiens, UniProt P32519 1-619). In a few lines: as §1
In the next assay the target is T5, EHF (Homo sapiens, UniProt Q9NZC4 1-300).
T5 sequence: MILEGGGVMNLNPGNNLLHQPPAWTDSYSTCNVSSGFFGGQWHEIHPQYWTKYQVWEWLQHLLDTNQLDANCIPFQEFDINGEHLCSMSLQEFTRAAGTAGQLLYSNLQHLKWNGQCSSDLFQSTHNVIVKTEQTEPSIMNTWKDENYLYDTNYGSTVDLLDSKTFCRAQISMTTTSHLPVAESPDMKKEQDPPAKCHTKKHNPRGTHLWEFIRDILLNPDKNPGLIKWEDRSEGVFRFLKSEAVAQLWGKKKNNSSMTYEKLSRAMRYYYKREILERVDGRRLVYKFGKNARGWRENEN
The method, boiled down: as §1

In a further assay the target is SPI1 (Homo sapiens, UniProt P17947 1-270). In a few lines:
as §1

The target in another assay is SPIB (Homo sapiens, UniProt Q01892 1-262). The method, boiled down: as §1
Sequence of SPIB (Q01892 whole entry): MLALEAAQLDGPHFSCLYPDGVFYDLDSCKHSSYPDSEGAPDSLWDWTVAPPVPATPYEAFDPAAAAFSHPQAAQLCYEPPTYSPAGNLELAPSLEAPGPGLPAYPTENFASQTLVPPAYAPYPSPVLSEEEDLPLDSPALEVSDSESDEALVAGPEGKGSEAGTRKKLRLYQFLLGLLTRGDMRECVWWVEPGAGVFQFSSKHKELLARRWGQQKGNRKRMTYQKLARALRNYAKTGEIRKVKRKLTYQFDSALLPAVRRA
Another assay addresses T6, ELK3 (Homo sapiens, UniProt P41970 1-407).
T6 sequence: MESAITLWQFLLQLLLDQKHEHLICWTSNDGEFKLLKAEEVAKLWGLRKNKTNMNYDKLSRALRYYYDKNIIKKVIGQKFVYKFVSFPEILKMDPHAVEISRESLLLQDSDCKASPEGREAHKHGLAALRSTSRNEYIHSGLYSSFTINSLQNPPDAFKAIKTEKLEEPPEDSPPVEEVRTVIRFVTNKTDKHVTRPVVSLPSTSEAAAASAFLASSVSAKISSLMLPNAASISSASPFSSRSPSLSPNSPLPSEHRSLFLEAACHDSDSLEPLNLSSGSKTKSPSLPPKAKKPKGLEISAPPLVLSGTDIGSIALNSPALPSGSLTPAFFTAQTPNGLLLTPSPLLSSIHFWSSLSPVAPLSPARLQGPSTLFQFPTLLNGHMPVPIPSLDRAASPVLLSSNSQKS
The method, boiled down:
as §1

Sequence of ELF1 (P32519 whole entry): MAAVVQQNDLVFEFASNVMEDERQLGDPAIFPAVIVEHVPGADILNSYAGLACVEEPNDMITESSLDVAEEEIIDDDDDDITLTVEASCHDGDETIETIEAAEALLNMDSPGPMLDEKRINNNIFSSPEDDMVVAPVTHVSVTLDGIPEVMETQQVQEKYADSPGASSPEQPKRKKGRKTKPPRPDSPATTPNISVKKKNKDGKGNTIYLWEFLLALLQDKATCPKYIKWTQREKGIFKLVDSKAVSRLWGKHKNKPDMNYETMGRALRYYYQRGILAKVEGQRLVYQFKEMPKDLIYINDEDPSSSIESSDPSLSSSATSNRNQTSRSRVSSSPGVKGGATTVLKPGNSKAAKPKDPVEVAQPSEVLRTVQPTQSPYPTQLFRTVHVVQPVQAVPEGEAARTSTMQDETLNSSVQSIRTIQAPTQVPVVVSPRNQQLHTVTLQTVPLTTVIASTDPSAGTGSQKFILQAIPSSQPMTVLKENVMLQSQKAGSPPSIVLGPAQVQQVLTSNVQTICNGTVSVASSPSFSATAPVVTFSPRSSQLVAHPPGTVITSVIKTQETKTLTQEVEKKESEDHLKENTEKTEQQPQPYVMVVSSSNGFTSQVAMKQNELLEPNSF

Consider TGTTGC, for which the binding signal with FLI1 is 1.33 fold enrichment (6-mer frequency, TF over GST control); in the assay with ELK1, 1.32 fold enrichment (6-mer frequency, TF over GST control); with GABPA, 1.33 fold enrichment (6-mer frequency, TF over GST control); with ERG, 1.3 fold enrichment (6-mer frequency, TF over GST control); with ELF1, 1.31 fold enrichment (6-mer frequency, TF over GST control); with EHF it was 1.3 fold enrichment (6-mer frequency, TF over GST control). Moreover, the binding signal is 1.33 fold enrichment (6-mer frequency, TF over GST control) with SPI1; 1.35 fold enrichment (6-mer frequency, TF over GST control) with SPIB; 1.4 fold enrichment (6-mer frequency, TF over GST control) with ELK3.

Consider CTGAAC, for which the binding signal in the assay with FLI1 is 1.35 fold enrichment (6-mer frequency, TF over GST control); with ELK1, 1.41 fold enrichment (6-mer frequency, TF over GST control); in the assay with GABPA, 1.37 fold enrichment (6-mer frequency, TF over GST control); with ERG, 1.4 fold enrichment (6-mer frequency, TF over GST control); with ELF1, 1.37 fold enrichment (6-mer frequency, TF over GST control); in the assay with EHF it was 1.35 fold enrichment (6-mer frequency, TF over GST control). For the same sequence, the binding signal in the assay with SPI1 is 1.36 fold enrichment (6-mer frequency, TF over GST control); with SPIB, 1.42 fold enrichment (6-mer frequency, TF over GST control); in the assay with ELK3 it was 1.2 fold enrichment (6-mer frequency, TF over GST control).

With CTGGAT, the binding signal is 1.31 fold enrichment (6-mer frequency, TF over GST control) with FLI1; 1.19 fold enrichment (6-mer frequency, TF over GST control) with ELK1; 1.38 fold enrichment (6-mer frequency, TF over GST control) in the assay with GABPA; 1.38 fold enrichment (6-mer frequency, TF over GST control) with ERG; 1.36 fold enrichment (6-mer frequency, TF over GST control) in the assay with ELF1; 1.32 fold enrichment (6-mer frequency, TF over GST control) in the assay with EHF. Besides, the binding signal in the assay with SPI1 was 1.25 fold enrichment (6-mer frequency, TF over GST control); with SPIB, 1.36 fold enrichment (6-mer frequency, TF over GST control); with ELK3, 1.31 fold enrichment (6-mer frequency, TF over GST control).

For CCTAAA, the binding signal was 1.35 fold enrichment (6-mer frequency, TF over GST control) with FLI1; 1.26 fold enrichment (6-mer frequency, TF over GST control) with ELK1; 1.25 fold enrichment (6-mer frequency, TF over GST control) in the assay with GABPA; 1.37 fold enrichment (6-mer frequency, TF over GST control) with ERG; 1.34 fold enrichment (6-mer frequency, TF over GST control) with ELF1; 1.28 fold enrichment (6-mer frequency, TF over GST control) with EHF. In addition, the binding signal is 1.25 fold enrichment (6-mer frequency, TF over GST control) with SPI1; 1.26 fold enrichment (6-mer frequency, TF over GST control) with SPIB; 1.4 fold enrichment (6-mer frequency, TF over GST control) in the assay with ELK3.

As for TCCTGC, the binding signal with FLI1 is 1.61 fold enrichment (6-mer frequency, TF over GST control); with ELK1 it was 1.8 fold enrichment (6-mer frequency, TF over GST control); with GABPA, 1.49 fold enrichment (6-mer frequency, TF over GST control); with ERG, 1.68 fold enrichment (6-mer frequency, TF over GST control); with ELF1, 1.66 fold enrichment (6-mer frequency, TF over GST control); with EHF, 1.53 fold enrichment (6-mer frequency, TF over GST control). The binding signal in the assay with SPI1 was 1.67 fold enrichment (6-mer frequency, TF over GST control); with SPIB it was 1.81 fold enrichment (6-mer frequency, TF over GST control); with ELK3 it was 1.46 fold enrichment (6-mer frequency, TF over GST control).

Consider AATTTA, for which the binding signal in the assay with FLI1 was 1.17 fold enrichment (6-mer frequency, TF over GST control); with ELK1, 1.3 fold enrichment (6-mer frequency, TF over GST control); with GABPA it was 1.24 fold enrichment (6-mer frequency, TF over GST control); with ERG, 1.19 fold enrichment (6-mer frequency, TF over GST control); with ELF1, 1.24 fold enrichment (6-mer frequency, TF over GST control); with EHF, 1.19 fold enrichment (6-mer frequency, TF over GST control). The binding signal was 1.2 fold enrichment (6-mer frequency, TF over GST control) in the assay with SPI1; 1.4 fold enrichment (6-mer frequency, TF over GST control) in the assay with SPIB; 1.16 fold enrichment (6-mer frequency, TF over GST control) in the assay with ELK3.

In the case of TACATG, the binding signal in the assay with FLI1 was 1.24 fold enrichment (6-mer frequency, TF over GST control); with ELK1 it was 1.09 fold enrichment (6-mer frequency, TF over GST control); with GABPA, 1.14 fold enrichment (6-mer frequency, TF over GST control); in the assay with ERG it was 1.2 fold enrichment (6-mer frequency, TF over GST control); in the assay with ELF1, 1.27 fold enrichment (6-mer frequency, TF over GST control); in the assay with EHF, 1.18 fold enrichment (6-mer frequency, TF over GST control). Besides, the binding signal was 1.26 fold enrichment (6-mer frequency, TF over GST control) in the assay with SPI1; 1.16 fold enrichment (6-mer frequency, TF over GST control) with SPIB; 1.3 fold enrichment (6-mer frequency, TF over GST control) with ELK3.
